# Screening data deposited in PubChem BioAssay by National Center for Advancing Translational Sciences (NCATS).
# D2 ag-1: activates the human D2 dopamine receptor | P14416 | HEK293 T-REx D2 cells, calcium flux agonist mode | activation, % at 2 µM | actives 0.53% (n = 340,000) | AID 485358;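 active = activation over 3 SD above normal in the single-dose calcium agonist read, cut at about 30% in these data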; also: 0% is about no effect
# Target sequence (P14416 whole entry, looked up): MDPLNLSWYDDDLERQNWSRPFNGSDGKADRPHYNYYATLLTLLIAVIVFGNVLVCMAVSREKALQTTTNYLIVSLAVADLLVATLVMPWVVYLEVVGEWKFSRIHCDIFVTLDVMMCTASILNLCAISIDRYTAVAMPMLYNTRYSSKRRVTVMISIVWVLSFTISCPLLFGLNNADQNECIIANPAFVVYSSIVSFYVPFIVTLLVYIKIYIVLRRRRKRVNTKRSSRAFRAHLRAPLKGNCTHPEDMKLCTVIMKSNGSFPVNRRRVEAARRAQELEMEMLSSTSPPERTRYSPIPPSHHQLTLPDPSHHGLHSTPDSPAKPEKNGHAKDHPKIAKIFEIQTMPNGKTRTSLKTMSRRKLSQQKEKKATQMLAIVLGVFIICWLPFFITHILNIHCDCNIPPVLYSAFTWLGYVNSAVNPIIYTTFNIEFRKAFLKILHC
#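 Agonism scored from kinetic calcium signal (1 read/sec, 180 s) following compound pin transfer, after a 10 s baseline. Cells: HEK293 Trex line expressing inducible D2 receptor coupled to calcium, dye-loaded after overnight culture at 30 C.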
# D2 ag-2: activates the human D2 dopamine receptor; activation, % (test concentration not listed); P14416; actives 0.084% (n = 360,000); DiscoveRx PathHunter D2 beta-arrestin, luminescence, 90 min; 100% = 57 uM dopamine signal; in the data active = activation above about 40%
#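 Agonist mode: compounds alone added to overnight-plated D2 PathHunter cells for 90 min at 37 C, with 57 uM final dopamine (EC100) defining full response. Beta-arrestin recruitment detected by chemiluminescent reagent, read after 1 h at ambient temperature.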
# D2 PAM-1: potentiates the human D2 dopamine receptor allosterically; AID 624464; DiscoveRx D2 beta-arrestin cells, luminescence, 90 min; 100% = 57 uM dopamine signal; actives 0.23% (n = 360,000); potentiation, % (no concentration beside the values); in the data active = potentiation above about 50%
#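 PathHunter beta-arrestin assay in DiscoveRx D2 cells. Compounds were added with an EC20 of dopamine (50 nM final) for 90 min at 37 deg C. Luminescence was read 1 h after detection reagent, with 57 uM dopamine as the EC100 control.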
# D2 antagonist: antagonizes the human D2 dopamine receptor | inhibition, % at 10 µM | actives 2% (n = 340,000) | HEK293 TREx D2 cells, calcium flux, dopamine EC80 | P14416; in the data active = inhibition above about 30%; inactive = below that, where a call was filed; also: 0% is about no effect
#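 Overnight-induced (tetracycline, 30 C) HEK293 T-REx cells carrying force-coupled D2 receive a no-wash calcium dye, then compound, then EC80 dopamine at 180 s; signals are read kinetically throughout.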
# D2 PAM-2: positive allosteric modulators of human D2 dopamine receptor. P14416. potentiation, % at 10 µM. HEK293 T-REx D2, calcium flux, EC20 dopamine potentiation. actives 0.34% (n = 340,000);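 active = potentiation over 3 SD above the plate norm, cut at about 30% in these data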; also: 0% is about no effect
#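 Primary screen. Calcium kinetics in induced HEK293 T-REx D2 cells: compound pre-addition 180 s, EC20 dopamine, 180 s more.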
# Active calls of the source: *; x = not tested or not shown; ! = a repeat was not active. Shown are actives, neighbours in structure and some others; about 2.4% of the full set was active somewhere.
SMILES,D2 ag-1,D2 ag-2,D2 PAM-1,D2 antagonist,D2 PAM-2
Cc1ccc2c(c1)-c1nc(-c3ccc4c(c3)NC(=O)CO4)cc(-c3ccccc3)c1CO2,0,x,x,x,11
O=C(COC(=O)c1ccccc1-c1nc2ccccc2s1)NC1CCS(=O)(=O)C1 (configuration not stated),0,1,-15,32*,-3
Cn1c(SCC(=O)Nc2ccc(N3CCOCC3)c(Cl)c2)nnc1-c1ccccc1,x,1,-4,x,x
Cc1ncc([N+](=O)[O-])n1CCO,0,-6,-2,38*!,5
CC(C)CCn1c(-c2nonc2N)nc2ccccc21,1,0,-17,7,33*
Cc1cc(C(=O)CSc2nnc(-c3ccccc3)o2)c(C)n1CC1COc2ccccc2O1 (configuration not stated),1,1,9,-17,15
CCc1ccc(N(C(C)=O)C2C=CS(=O)(=O)C2)cc1 (configuration not stated),1,-2,-5,37*,5
Cc1ccc(CNC(=O)c2ccc3c(c2)NC(=O)C(CS(=O)(=O)Cc2ccc(F)cc2)N3)cc1 (configuration not stated),1,x,x,x,-1
O=C(Nc1cc(C(F)(F)F)ccc1Cl)C1CCN(c2nnc(-n3cccc3)s2)CC1,0,0,-22,62*,-18
COc1ccccc1N=Cc1nc(-c2ccccc2)oc1OC(C)=O,0,-1,5,50*,-9
CN(C)CCNC(=O)c1ccc(COCC(F)(F)F)cc1,1,1,3,16,x
Cc1cc(C)c(C#N)c(N2CCN(Cc3ccccc3)CC2)n1,1,0,-21,74*,-27
COc1cccc(CCNc2ncnc3c2nnn3C)c1,1,x,x,x,16
N#Cc1cc(NCC2CCCO2)c([N+](=O)[O-])cc1C#N (configuration not stated),1,6,50*,-4,4
O=c1[nH]c2ccccc2cc1CN(CC1CCCO1)S(=O)(=O)c1ccccc1 (configuration not stated),0,5,0,35*,-25
S=C(NCc1ccco1)Nc1ccccc1,0,2,-3,31*,8
CN(CC1CCN(CCc2cccc(C(F)(F)F)c2)CC1)C(=O)c1ccc(F)cc1F,0,-2,-3,65*,-25
Cc1nn(-c2ccccc2)c(Cl)c1/C=N/NC(N)=O,4,-2,-6,12,-19
COc1ccc(-c2nc3scc(CCNS(=O)(=O)c4cccs4)n3n2)cc1,0,x,x,x,16
Cc1cccn2c(=O)c(C(=O)NCCc3ccc(S(N)(=O)=O)cc3)c(O)nc12,x,x,x,x,7
O=C(COc1ccccc1Cl)Nc1ccc(C(=O)O)cc1NC(=O)COc1ccccc1Cl,0,-7,1,4,7
CCOC(=O)c1c(C)cccc1OCC(N)=O,-1,0,-18,-2,64*
COC(=O)[C@@H]1C[C@@H]2CC[C@@H](O)C[C@@H]2N1Cc1ccc(OC)cc1,1,-2,-4,39*,9
Cn1cccc1/C=N/n1c(-c2ccco2)n[nH]c1=S,1,-1,-1,4,-1
COc1ccc(-c2nc3nc(C)cc(N4CCN(c5cccc(C(F)(F)F)c5)CC4)n3n2)cc1,x,x,x,x,-8
CNC(=S)N(CCc1c(C)[nH]c2ccc(F)cc12)Cc1cccnc1,0,6,-11,-11,31*
Cc1ccc(CSc2sc(C(=O)c3ccccc3)c(N)c2C#N)cc1,0,-4,21,18,-3
COc1ccc(OC)c(CNS(=O)(=O)c2cc(-c3onc(C)c3C)ccc2C)c1,0,x,x,x,4
